# The full data set covers some 7,900 targets. This sample favours those with a hit. About 0.6% of all pairs of compound and target were hits. Values without a mark were called inactive.
# What was measured:
# Assay in all cases: log2 fold change, soluble protein after heating vs DMSO (PISA); higher = thermal stabilisation; K562 cells, 10 uM, 30 min; active = over 0.2 and 3.5 SD of the protein, either way, in both replicates (recomputed)
# [1] = compound: CC1=C(C=C(C=C1)NC(=O)C2=CC(=CC=C2)C(C)(C)C#N)NC3=CC4=C(C=C3)N=CN(C4=O)C
# In short: (§1)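 Aliquots of K562 cells (2×10^6 cells/mL) treated with 10 μM compound for 30 min were heated for 3 min over 48°C-58°C. After pooling and extraction in PBS with 0.5% NP-40 at 4°C, soluble protein from a 21,000xg, 90 min spin was quantified by TMTpro 16plex LC-MS/MS with channel sums equalised. Thermal stability is expressed against control samples, from duplicates, as a log2 fold change.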
# [2] = compound: CC1=C(C=C(C=C1)NC(=O)C2=CC(=CC=C2)N(C)C)NC(=O)C3=CC=C(C=C3)O
# In short: as §1
# [3] = compound: CC1=CC=C(C=C1)SC2=C3C=C(SC3=CN=C2)C(=O)N
# In short: as §1
# [4] = compound: CC1=NC(=CC=C1)C2=C(N=C(N2)C(C)(C)C)C3=CC4=NC=CN=C4C=C3
# In short: as §1
# Nexturastat A = compound: CCCCN(Cc1ccc(C(=O)NO)cc1)C(=O)Nc1ccccc1 [Nexturastat A]
# In short: as §1
# vemurafenib = compound: CCCS(=O)(=O)Nc1ccc(F)c(C(=O)c2c[nH]c3ncc(-c4ccc(Cl)cc4)cc23)c1F [vemurafenib]
# In short: as §1
# [5] = compound: CCCS(=O)(=O)Nc1ccc(F)c(C(=O)c2c[nH]c3ncc(Cl)cc23)c1F
# In short: as §1
# [6] = compound: CCCc1cc(C)[nH]c(=O)c1CNC(=O)c1cc(-c2ccnc(N3CCN(C)CC3)c2)cc2c1cnn2C(C)C
# In short: as §1
# givinostat = compound: CCN(CC)Cc1ccc2cc(COC(=O)Nc3ccc(C(=O)NO)cc3)ccc2c1 [givinostat]
# In short: as §1
# barasertib = compound: CCN(CCCOc1ccc2c(Nc3cc(CC(=O)Nc4cccc(F)c4)[nH]n3)ncnc2c1)CCOP(=O)(O)O [barasertib]
# In short: as §1
# Chain of UniProt Q9BW92 (Q9BW92 whole entry, looked up): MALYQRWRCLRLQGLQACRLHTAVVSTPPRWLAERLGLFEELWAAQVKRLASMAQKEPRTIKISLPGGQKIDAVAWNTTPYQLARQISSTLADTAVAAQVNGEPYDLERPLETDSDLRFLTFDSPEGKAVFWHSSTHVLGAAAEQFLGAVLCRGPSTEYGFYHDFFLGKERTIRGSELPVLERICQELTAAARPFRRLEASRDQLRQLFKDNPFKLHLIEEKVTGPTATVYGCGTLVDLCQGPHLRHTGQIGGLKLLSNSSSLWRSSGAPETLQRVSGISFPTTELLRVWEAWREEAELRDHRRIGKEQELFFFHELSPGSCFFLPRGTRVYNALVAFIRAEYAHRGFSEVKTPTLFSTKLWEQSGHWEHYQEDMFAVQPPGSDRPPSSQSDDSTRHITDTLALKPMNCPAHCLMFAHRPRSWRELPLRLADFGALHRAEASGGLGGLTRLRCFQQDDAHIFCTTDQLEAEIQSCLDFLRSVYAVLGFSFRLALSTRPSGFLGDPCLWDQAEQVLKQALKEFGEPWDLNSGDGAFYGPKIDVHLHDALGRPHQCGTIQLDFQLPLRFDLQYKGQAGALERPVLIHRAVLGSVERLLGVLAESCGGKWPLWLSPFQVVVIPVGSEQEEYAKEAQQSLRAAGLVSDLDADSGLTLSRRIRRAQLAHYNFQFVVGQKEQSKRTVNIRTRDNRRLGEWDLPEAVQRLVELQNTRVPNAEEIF
# Chain of UniProt Q96CQ1 (Q96CQ1 whole entry, looked up): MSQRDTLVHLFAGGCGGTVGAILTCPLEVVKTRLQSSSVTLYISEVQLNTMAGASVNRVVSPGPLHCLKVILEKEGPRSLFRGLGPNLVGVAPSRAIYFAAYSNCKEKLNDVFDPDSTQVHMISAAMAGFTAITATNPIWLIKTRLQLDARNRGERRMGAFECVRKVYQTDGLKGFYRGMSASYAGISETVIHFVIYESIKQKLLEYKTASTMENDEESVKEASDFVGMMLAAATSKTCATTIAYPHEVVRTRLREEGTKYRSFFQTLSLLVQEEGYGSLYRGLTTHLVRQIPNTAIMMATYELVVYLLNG
# Chain of UniProt Q13043 (Q13043 whole entry, looked up): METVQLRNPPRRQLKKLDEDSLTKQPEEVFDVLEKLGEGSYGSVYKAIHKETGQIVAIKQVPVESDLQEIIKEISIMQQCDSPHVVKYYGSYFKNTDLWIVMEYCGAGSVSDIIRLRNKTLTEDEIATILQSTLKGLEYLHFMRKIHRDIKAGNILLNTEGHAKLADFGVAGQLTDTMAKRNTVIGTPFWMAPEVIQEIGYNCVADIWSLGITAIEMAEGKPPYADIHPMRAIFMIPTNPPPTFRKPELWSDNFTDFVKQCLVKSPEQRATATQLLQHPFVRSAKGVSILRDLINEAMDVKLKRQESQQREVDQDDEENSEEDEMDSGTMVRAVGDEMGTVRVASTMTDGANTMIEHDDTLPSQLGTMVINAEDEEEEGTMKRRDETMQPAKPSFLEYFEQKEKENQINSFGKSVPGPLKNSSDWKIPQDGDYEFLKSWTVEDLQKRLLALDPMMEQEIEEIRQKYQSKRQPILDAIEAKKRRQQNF
# Chain of UniProt Q92544 (Q92544 whole entry, looked up): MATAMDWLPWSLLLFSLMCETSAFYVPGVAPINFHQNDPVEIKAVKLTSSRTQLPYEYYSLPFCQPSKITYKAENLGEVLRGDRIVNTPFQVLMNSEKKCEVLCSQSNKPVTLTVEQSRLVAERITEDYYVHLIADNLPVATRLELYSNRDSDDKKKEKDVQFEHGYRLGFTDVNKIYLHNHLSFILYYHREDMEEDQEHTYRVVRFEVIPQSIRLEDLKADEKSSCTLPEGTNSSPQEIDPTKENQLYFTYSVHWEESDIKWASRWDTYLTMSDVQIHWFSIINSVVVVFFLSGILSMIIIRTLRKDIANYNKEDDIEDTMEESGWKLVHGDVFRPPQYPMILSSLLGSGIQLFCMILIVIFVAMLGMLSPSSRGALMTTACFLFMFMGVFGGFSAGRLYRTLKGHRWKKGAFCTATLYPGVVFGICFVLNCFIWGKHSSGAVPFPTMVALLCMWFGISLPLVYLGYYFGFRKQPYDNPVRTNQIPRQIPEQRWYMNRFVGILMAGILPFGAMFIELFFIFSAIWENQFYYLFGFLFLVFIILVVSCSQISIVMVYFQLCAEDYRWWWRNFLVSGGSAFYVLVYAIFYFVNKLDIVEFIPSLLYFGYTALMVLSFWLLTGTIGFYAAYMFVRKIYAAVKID
# Chain of UniProt Q9UNH7 (Q9UNH7 whole entry, looked up): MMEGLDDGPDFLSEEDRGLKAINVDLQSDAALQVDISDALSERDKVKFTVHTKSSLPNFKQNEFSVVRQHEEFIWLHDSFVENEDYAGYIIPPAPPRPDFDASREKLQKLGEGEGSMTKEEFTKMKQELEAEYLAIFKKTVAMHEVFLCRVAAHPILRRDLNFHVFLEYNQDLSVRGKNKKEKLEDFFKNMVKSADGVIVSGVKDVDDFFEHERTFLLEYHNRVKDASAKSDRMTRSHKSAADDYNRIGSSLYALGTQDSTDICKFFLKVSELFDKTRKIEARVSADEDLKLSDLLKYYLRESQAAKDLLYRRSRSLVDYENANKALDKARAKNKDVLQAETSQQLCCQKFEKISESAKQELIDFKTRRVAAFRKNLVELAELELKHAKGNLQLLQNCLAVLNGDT
# Chain of UniProt P53597 (P53597 whole entry, looked up): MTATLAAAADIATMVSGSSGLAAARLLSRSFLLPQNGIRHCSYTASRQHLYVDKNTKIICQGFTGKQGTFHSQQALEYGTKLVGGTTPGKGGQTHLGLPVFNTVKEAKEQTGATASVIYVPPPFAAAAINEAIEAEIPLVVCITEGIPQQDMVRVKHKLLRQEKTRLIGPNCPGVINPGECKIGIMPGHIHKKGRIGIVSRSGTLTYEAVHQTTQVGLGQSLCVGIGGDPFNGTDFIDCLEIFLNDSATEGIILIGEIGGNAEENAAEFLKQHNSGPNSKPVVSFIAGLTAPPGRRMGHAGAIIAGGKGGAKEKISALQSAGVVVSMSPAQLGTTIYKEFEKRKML
# Chain of UniProt Q01130 (Q01130 whole entry, looked up): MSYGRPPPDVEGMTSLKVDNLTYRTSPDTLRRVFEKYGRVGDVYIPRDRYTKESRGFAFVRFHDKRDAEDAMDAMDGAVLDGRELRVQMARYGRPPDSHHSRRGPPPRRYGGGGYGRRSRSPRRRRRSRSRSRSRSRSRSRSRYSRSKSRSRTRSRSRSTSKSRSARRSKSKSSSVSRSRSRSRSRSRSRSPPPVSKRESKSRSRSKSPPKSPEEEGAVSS
# Chain of UniProt P31641 (P31641 whole entry, looked up): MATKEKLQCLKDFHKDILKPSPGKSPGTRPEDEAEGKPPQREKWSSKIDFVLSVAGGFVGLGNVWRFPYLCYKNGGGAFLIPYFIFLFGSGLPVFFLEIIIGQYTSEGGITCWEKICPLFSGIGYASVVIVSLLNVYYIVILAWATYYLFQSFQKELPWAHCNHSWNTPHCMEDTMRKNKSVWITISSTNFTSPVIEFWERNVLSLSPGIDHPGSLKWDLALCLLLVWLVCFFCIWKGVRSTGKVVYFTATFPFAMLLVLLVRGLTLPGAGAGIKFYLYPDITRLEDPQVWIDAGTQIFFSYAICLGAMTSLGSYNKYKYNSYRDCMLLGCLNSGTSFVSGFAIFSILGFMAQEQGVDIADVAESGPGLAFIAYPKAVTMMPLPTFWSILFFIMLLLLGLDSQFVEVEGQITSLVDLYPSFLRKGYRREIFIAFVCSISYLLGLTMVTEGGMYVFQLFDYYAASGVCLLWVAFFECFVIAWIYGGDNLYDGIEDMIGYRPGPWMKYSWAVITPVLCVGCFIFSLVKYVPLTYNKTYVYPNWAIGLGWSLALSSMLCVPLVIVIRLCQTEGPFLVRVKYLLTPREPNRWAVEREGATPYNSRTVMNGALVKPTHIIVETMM
# Chain of UniProt O94901 (O94901 whole entry, looked up): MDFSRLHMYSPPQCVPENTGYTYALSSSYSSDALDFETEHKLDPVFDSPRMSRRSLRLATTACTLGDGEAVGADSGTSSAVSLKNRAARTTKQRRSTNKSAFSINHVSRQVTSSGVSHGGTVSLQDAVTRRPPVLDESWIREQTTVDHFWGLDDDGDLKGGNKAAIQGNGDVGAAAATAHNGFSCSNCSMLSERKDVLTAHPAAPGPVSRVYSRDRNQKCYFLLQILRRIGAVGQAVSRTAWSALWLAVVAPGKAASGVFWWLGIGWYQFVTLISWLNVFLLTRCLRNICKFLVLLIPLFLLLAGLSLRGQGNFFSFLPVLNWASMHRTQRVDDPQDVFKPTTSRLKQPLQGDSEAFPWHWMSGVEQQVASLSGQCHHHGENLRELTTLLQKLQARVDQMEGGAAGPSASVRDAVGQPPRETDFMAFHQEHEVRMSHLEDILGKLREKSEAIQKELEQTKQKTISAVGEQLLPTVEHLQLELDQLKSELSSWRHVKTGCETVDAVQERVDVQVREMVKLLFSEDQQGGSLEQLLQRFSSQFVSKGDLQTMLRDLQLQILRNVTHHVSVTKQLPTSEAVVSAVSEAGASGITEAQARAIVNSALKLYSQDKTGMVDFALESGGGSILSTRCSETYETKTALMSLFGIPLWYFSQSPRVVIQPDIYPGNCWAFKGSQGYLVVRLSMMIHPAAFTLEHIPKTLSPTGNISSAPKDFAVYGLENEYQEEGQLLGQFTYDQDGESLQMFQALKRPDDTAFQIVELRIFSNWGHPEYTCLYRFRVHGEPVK
# Chain of UniProt Q9P289 (Q9P289 whole entry, looked up): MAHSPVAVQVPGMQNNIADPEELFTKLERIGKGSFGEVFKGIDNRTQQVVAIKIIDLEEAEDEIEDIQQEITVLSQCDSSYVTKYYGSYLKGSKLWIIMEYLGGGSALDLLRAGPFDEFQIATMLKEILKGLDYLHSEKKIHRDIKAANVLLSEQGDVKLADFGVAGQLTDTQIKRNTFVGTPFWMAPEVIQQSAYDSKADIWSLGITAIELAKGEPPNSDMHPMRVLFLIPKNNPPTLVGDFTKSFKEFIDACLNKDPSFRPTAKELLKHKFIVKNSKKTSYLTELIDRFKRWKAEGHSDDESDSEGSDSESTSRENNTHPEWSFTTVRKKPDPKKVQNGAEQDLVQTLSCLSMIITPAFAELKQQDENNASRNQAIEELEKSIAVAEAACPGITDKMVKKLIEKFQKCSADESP
Target,log2 fold change [1],log2 fold change [2],log2 fold change [3],log2 fold change [4],log2 fold change (Nexturastat A),log2 fold change (vemurafenib),log2 fold change [5],log2 fold change [6],log2 fold change (givinostat),log2 fold change (barasertib)
SUN1 isoform 9 (UniProt O94901),-0.164,0.047,0.029,0.04,0.11,-0.21,-0.005,0.037,0.078,–
STARD7 (UniProt Q9NQZ5),0.061,0.015,0.004,-0.01,-0.053,0,-0.033,0.024,-0.029,-0.008
SMARCA4 (UniProt P51532),0.039,-0.111,-0.296,-0.028,0.351,-0.261,-0.556,-0.084,0.159,0.137
TM9SF4 (UniProt Q92544),0.084,-0.022,0.014,-0.012,-0.029,0.031,0.073,0.034,0.054,0.004
TARS2 (UniProt Q9BW92),-0.027,0.022,0.021,0.078,-0.201,0.008,0.027,-0.013,-0.245 (active),0.028
SLC25A42 (UniProt Q86VD7),-0.007,0.041,0.038,-0.049,-0.021,-0.015,0.089,-0.054,-0.006,0.001
STK39 (UniProt Q9UEW8),-0.049,0.006,-0.016,0.033,0.018,0.015,0.032,0.053,0.033,0.033
TAOK3 (UniProt Q9H2K8),0.028,-0.031,0.078,0.059,-0.054,0.092,0.115,0,-0.019,0.027
SLC4A2 (UniProt P04920),0.04,0.008,0.039,-0.017,0.046,0.002,0.035,-0.043,0.037,0.045
SUCLG1 (UniProt P53597),-0.02,-0.008,-0.001,0.025,-0.032,0.009,0,-0.006,-0.102,0.019
ST3GAL2 (UniProt Q16842),0.064,-0.054,-0.216,0.066,-0.012,-0.032,-0.013,0.212,0.078,0.112
TBK1 (UniProt Q9UHD2),-0.018,-0.03,0.019,-0.007,0.163,-0.012,0.089,0.083,0.065,0.028
SLC25A39 (UniProt Q9BZJ4),-0.029,0.011,0.207,0.129,-0.037,-0.019,-0.048,-0.133,-0.092,0.088
STK26 (UniProt Q9P289),-0.083,-0.037,0.068,0.015,0.044,-0.04,-0.03,0.014,0.086,0.08
SLC6A6 (UniProt P31641),0.017,0.014,0.011,0.028,-0.062,0.066,-0.01,-0.176,0.014,-0.018
SUN2 (UniProt Q9UH99),0.023,0.001,-0.017,-0.025,0.005,-0.026,0.015,0.013,0.005,-0.012
SLC25A36 (UniProt Q96CQ1),0.044,0.008,-0.172,-0.048,0.016,-0.297 (active),0.016,-0.067,0.115,-0.011
SLC29A3 (UniProt Q9BZD2),0.005,-0.023,0.089,0,0.124,-0.097,-0.128,0.017,0.005,-0.016
SRSF2 (UniProt Q01130),-0.023,0.053,-0.033,-0.032,0.036,-0.046,-0.025,-0.023,0.005,-0.007
SSRP1 (UniProt Q08945),-0.072,-0.049,0.018,0.091,-0.069,0.051,0.062,0.015,0.033,0.059
SP3 (UniProt Q02447),-0.008,-0.126,-0.041,-0.058,-0.003,-0.038,0.012,-0.052,-0.219,0.011
STAM2 (UniProt O75886),-0.08,-0.032,0.034,0.069,-0.012,0.009,0.074,-0.038,0.021,0.028
SNX6 (UniProt Q9UNH7),-0.04,-0.016,0.019,0.021,-0.025,-0.003,0.076,0.006,0.077,0.079
STK4 (UniProt Q13043),-0.065,0.018,-0.022,0.007,0.004,-0.024,-0.014,0.005,-0.006,0.032
TBCD (UniProt Q9BTW9),0.016,0.003,0.025,0.052,-0.051,0.005,0.02,-0.007,0.012,0.019
STXBP5 (UniProt Q5T5C0),-0.021,-0.041,-0.007,-0.006,-0.002,-0.038,0.013,-0.006,0.022,-0.004
SUOX (UniProt P51687),-0.012,-0.002,-0.007,-0.334 (active),-0.021,-0.046,-0.051,0.023,-0.033,0.007
TGFBI (UniProt Q15582),-0.167,0.101,0.062,0.091,-0.082,0.157,-0.044,-0.255,-0.08,0.068
SRRM2 (UniProt Q9UQ35),-0.022,0.01,-0.067,0.147,0.156,0.068,0.007,0.01,0.082,-0.041
SRSF4 (UniProt Q08170),0.042,-0.001,-0.067,-0.032,0.074,-0.027,0.017,0.224,0.052,-0.064

# Source: the supplement of paper PMC10849652
